Among all 1,900 compounds or so, about 50 (3%) showed an effect of 50% or more. The list comes from a sample in which strong results are over-represented; it also holds similar structures and randomly drawn compounds.
target: p38/MK2 protein–protein interaction (VF-p38α / GST-MK2) (Homo sapiens, UniProt Q16539); test: primary screen, percent of control activity; higher = less effect of the substance; design: species or system HEK293T cell lysate transfected with VF-p38α and GST-MK2; unclear (methods say 'quintuplet replicates')
Procedure: The TR-FRET assay was conducted in a 1536-well plate (Corning, catalog no. 3724) with HEK293T cell lysate transfected with VF-p38α and GST-MK2. Cell-lysate concentration was optimized with a titration experiment. Anti-Flag-Tb and anti-GST-d2 antibodies (Revvity, catalog no. 61FGBTLB) were used to couple p38α and MK2, respectively. A multiple-drop Combi dispenser (Thermo Scientific) combined reaction mixtures in quintuplet replicates. The TR-FRET signals were measured using a BMG Labtech PHERAstar FSX plate reader and normalized to the percent of DMSO control.

Chain of p38/MK2 protein–protein interaction (VF-p38α / GST-MK2) (Q16539 2-360 limits assumed): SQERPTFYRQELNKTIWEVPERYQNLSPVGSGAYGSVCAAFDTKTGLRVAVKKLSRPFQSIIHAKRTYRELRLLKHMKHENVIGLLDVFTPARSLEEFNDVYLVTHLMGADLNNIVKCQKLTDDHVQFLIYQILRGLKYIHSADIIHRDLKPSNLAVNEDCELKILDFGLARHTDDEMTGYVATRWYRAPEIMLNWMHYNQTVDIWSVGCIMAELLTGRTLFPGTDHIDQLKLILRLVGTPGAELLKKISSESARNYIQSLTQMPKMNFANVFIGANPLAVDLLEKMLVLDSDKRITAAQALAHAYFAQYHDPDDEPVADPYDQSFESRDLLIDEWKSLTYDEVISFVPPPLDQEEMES

SMILES	Pct of control [%]
CC(=O)O.Cc1cc2c(C(C)C)c(O)c(O)c(C=O)c2c(O)c1-c1c(C)cc2c(C(C)C)c(O)c(O)c(C=O)c2c1O [S2303]	26.8
COC(=O)C1=CO[C@@H](O[C@@H]2O[C@H](CO)[C@@H](O)[C@H](O)[C@H]2O)[C@@H]2C(CO)=CC[C@H]12	90.4
O=C(Oc1ccc([N+](=O)[O-])cc1)N1CCC(C(O)(c2ccc3c(c2)OCO3)c2ccc3c(c2)OCO3)CC1	94.2
O=C1c2c(O)cccc2C(C2OC(CO)C(O)C(O)C2O)c2cc(CO)cc(O)c21 (stereo not drawn)	92
CCCCCCCCCCCCCCCC(=O)OCC(O)C1OC(=O)C(O)=C1O (stereo not drawn)	33.2
CCOc1ccccc1-n1c(C(C)N2CCN(C(=O)COc3ccc(Cl)cc3)CC2)nc2ccccc2c1=O (stereo not drawn)	100
COc1ccc2nc([S@@+]([O-])Cc3ncc(C)c(OC)c3C)[nH]c2c1	89.4
C[C@@H]1C/C=C/C=C/C=C/C=C/[C@H](O[C@@H]2O[C@H](C)[C@@H](O)[C@H](N)[C@@H]2O)C[C@@H]2O[C@](O)(C[C@@H](O)C[C@H]3O[C@@H]3/C=C/C(=O)O1)C[C@H](O)[C@H]2C(=O)O	97.8
O=c1cc[nH]c(=S)[nH]1	98.2
COc1cccc2c1C(=O)c1c(O)c3c(c(O)c1C2=O)CC(O)(C(=O)CO)CC3OC1CC(N)C(OC2CCCCO2)C(C)O1 (stereo not drawn)	56.6
CC[C@@H]([C@H](C)O)n1ncn(-c2ccc(N3CCN(c4ccc(OC[C@@H]5CO[C@@](Cn6cncn6)(c6ccc(F)cc6F)C5)cc4)CC3)cc2)c1=O	97
CCOC(=O)C1=C(COCCN)NC(C)=C(C(=O)OC)C1c1ccccc1Cl.O=S(=O)(O)c1ccccc1 (stereo not drawn)	91.6
CC(C)Oc1ccc(-c2cnc3c(-c4ccnc5ccccc45)cnn3c2)cc1	89.1
CN1CCN(C2CCN(C(=O)Nc3cc(Oc4ccc(NC(=O)C5(C(=O)Nc6ccc(F)cc6)CC5)c(F)c4)ccn3)CC2)CC1	46.1
NC(=O)N1c2ccccc2C=Cc2ccccc21	93.5
Cc1cc(C(C#N)c2ccc(Cl)cc2)c(Cl)cc1NC(=O)c1cc(I)cc(I)c1[O-].[Na+] (stereo not drawn)	46.2
O=C(NCCCNc1nc(Nc2cccc(NC(=O)N3CCCC3)c2)ncc1I)c1cccs1	105
O.O=c1c(O)c(-c2ccc(O)cc2O)oc2cc(O)cc(O)c12	27
O=C1CC(=O)c2c(Cl)c(Cl)c(Cl)c(Cl)c21	32.6
CS(=O)(=O)c1cccc(CNc2nc(Nc3ccc4c(c3)CCC(=O)N4)ncc2C(F)(F)F)c1	34
CC1=NN(c2ccc(C(=O)O)cc2)C(=O)C1=Cc1ccc(-c2cc(C)c(C)cc2[N+](=O)[O-])o1	18
CC(C)(C)CC(C)(C)c1ccc(O)c(Cc2ccc(Cl)cc2Cl)c1	88.3
S=c1nc[nH]c2nc[nH]c12	126
Cc1cc(O)c2c(c1)C(=O)c1cccc(O)c1C2=O	94
CN1CCC(OC(c2ccccc2)c2ccccc2)CC1.Cl	89.1

SMILES	Pct of control [%]
COc1ccc(C2=NC(c3ccc(Cl)cc3)C(c3ccc(Cl)cc3)N2C(=O)N2CCNC(=O)C2)c(OC(C)C)c1 (stereo not drawn) [S8065]	100
C=C(c1ccc(C(=O)O)cc1)c1cc2c(cc1C)C(C)(C)CCC2(C)C	25.7
COc1cc(OC)c(OC)cc1C=O	91.5
COc1cc(=C2C=c3ccccc3=N2)[nH]c1=Cc1[nH]c(C)cc1C.CS(=O)(=O)O	37.5
O=C1NC(=O)C(=Cc2ccc3nccc(-c4ccncc4)c3c2)S1	126
COc1ccc(CCC(=O)c2c(O)cc(OC3OC(CO)C(O)C(O)C3OC3OC(C)C(O)C(O)C3O)cc2O)cc1O (stereo not drawn)	94.3
NC(=O)N/N=C/c1ccc([N+](=O)[O-])o1	106
CC1C=CC=CCCC=CC=CC=CC=CC(OC2OC(C)C(O)C(N)C2O)CC2OC(O)(CC(O)C(O)CCC(O)CC(O)CC(O)CC(=O)OC(C)C(C)C1O)CC(O)C2C(=O)O (stereo not drawn)	94.3
C[C@@H]1[C@H](O)[C@@H](C)/C=C/C=C/C=C/C=C/C=C/C=C/C=C/[C@H](O[C@@H]2O[C@H](C)[C@@H](O)[C@H](N)[C@@H]2O)C[C@@H]2O[C@](O)(C[C@@H](O)C[C@@H](O)[C@H](O)CC[C@@H](O)C[C@@H](O)CC(=O)O[C@H]1C)C[C@H](O)[C@H]2C(=O)O	48.7
COCCOc1ccc2c(c1)ncn2-c1ccc2cccc(N3CCC(N)CC3)c2n1	51.7
N#CC(c1ccc(Cl)cc1)c1c(Cl)cc(-n2ncc(=O)[nH]c2=O)cc1Cl (stereo not drawn)	72
CC(=O)Nc1ccc(C(=O)Nc2ccccc2N)cc1	96.8
CN1CCc2cccc3c2C1Cc1ccc(O)c(O)c1-3.CN1CCc2cccc3c2C1Cc1ccc(O)c(O)c1-3.Cl.Cl.O (stereo not drawn)	44.4
CC12CCC3c4ccc(O)cc4CCC3C1CCC2=O (stereo not drawn)	88.5
CCCC[N+]1(C)C2CC(OC(=O)C(CO)c3ccccc3)CC1C1OC12.[Br-] (stereo not drawn)	96.8
O=C(C=Cc1cccc(S(=O)(=O)Nc2ccccc2)c1)NO	103
Cc1nn(-c2ccccc2)c(C)c1C=NN1CCN(Cc2ccccc2)CC1	85.5
CC(=O)O.Cc1cc2c(C(C)C)c(O)c(O)c(C=O)c2c(O)c1-c1c(C)cc2c(C(C)C)c(O)c(O)c(C=O)c2c1O [S2812]	29.9
CC(=O)O.CC(=O)O.CCC(C)CC(C)CCCCCCCCC(=O)NC1CC(O)C(NCCN)NC(=O)C2C(O)CCN2C(=O)C(C(O)CCN)NC(=O)C(C(O)C(O)c2ccc(O)cc2)NC(=O)C2CC(O)CN2C(=O)C(C(C)O)NC1=O (stereo not drawn)	114
CNCC(O)c1ccc(O)c(O)c1.O=C(O)C(O)C(O)C(=O)O (stereo not drawn)	92.6
O.O.O=c1c(O)c(-c2ccc(O)c(O)c2)oc2cc(O)cc(O)c12	73.1
CCCC1OC2CC3C4CCC5=CC(=O)C=CC5(C)C4C(O)CC3(C)C2(C(=O)CO)O1 (stereo not drawn)	101
Cc1cc(OCc2nnc(SC3CCCC3)n2-c2cccnc2)ccc1-c1ccc(S(C)(=O)=O)cc1	94.4
NC(=O)c1cccc(-c2cccc(OC(=O)NC3CCCCC3)c2)c1	91.2
Cc1cc([N+](=O)[O-])ccc1NS(=O)(=O)c1cc(Cl)ccc1Cl	87.8

SMILES	Pct of control [%]
Cc1cc(C(C#N)c2ccc(Cl)cc2)c(Cl)cc1NC(=O)c1cc(I)cc(I)c1O (stereo not drawn)	45.2
Nc1ccc(-c2ccc3ncc4ccc(=O)n(-c5cccc(C(F)(F)F)c5)c4c3c2)cn1	87.9
NC(N)=NS(=O)(=O)c1ccc(N)cc1	105
CC(=O)OC1(C(C)=O)CCC2C3CC(C)C4=CC(=O)CCC4(C)C3CCC21C (stereo not drawn)	87
COc1ccc(C2CC(=O)c3c(O)cc(O)cc3O2)cc1O (stereo not drawn)	90.9
CS(=O)(=O)c1ccc(C2=C(c3ccccc3)C(=O)OC2)cc1	26.5
C=C1C(=O)[C@]23[C@H](O)[C@H]1CC[C@H]2[C@@]12CO[C@]3(O)[C@@H](O)[C@@H]1C(C)(C)CC[C@@H]2O	42.8
CCCNC(C)C(=O)Nc1ccccc1C (stereo not drawn)	96.3
CC12CC3CC(C)(C1)CC(N)(C3)C2.Cl	94.2
CCOC(=O)c1ccc(N)cc1	97.4
Cc1c(NC(=O)c2ccc(C(C)(C)C)cc2)cccc1-c1cn(C)c(=O)c(Nc2ccc(C(=O)N3CCOCC3)cc2)n1	104
Cl.OC(CCN1CCCCC1)(c1ccccc1)C1CC2C=CC1C2 (stereo not drawn)	117
CCCCCCOC(=O)N=C(N)c1ccc(NCc2nc3cc(C(=O)N(CCC(=O)OCC)c4ccccn4)ccc3n2C)cc1	94.2
O=[N+]([O-])c1ccc2c(c1)S(=O)(=O)C=C2	58.2
CC(=O)Oc1cc2c(s1)CCN(C(C(=O)C1CC1)c1ccccc1F)C2 (stereo not drawn)	87.9
O=C(NCC1(c2nc(-c3ccccc3)cs2)CCOCC1)c1cccc(-c2noc(C(F)(F)F)n2)c1	114
CN1CCN(c2nc(C3=C(c4c[nH]c5ccccc45)C(=O)NC3=O)c3ccccc3n2)CC1	109
CC1CCc2c(N3CCC(O)CC3)c(F)cc3c(=O)c(C(=O)O)cn1c23 (stereo not drawn)	90.3
C=CC(=O)Nc1cccc(Sc2nc(Nc3ccc(N4CCN(C)CC4)cc3)ncc2Cl)c1	91.7
CN(C)C1C(=O)C(C(N)=O)=C(O)C2(O)C(=O)C3=C(O)c4c(O)cccc4C(C)(O)C3C(O)C12.O.O (stereo not drawn)	48.8
COC(=O)Nc1nc2ccc(C(=O)c3cccs3)cc2[nH]1	97.5
CCN(C(=O)c1c(O)c2c(Cl)cccc2n(C)c1=O)c1ccccc1	88.3
NS(=O)(=O)C#Cc1ccccc1	97.5
O=C(O)CC1CC(c2ccccc2)=NO1 (stereo not drawn)	86.5
CC1(C)CCC2=C(O1)c1ccccc1C(=O)C2=O	102
